Reference: PubChem BioAssay (NCATS)
Values joined by “and” are separate entries in the source; they are usually repeats but may differ in a detail not shown here. Equal entries are not always repeated. Inconclusive results are not listed. A call without a number means that no potency is given here. Values without a mark were called inactive. Active and inactive are the calls of the source. The call rests on the fitted dose curve; in most records, active means well fitted cell-killing curve with a large enough effect; inconclusive means small, poorly fitted or top-dose-only effect, or effect the other way; inactive means no such curve, though single readings can be large or run the other way.

assay: Viability qHTS for spleen associated tyrosine kinase inhibitor (SYKi) naive MV4-11 cells (AID 1963823); settings: MV4-11 AML viability, CellTiter-Glo luminescence, 72 h; series mostly up to 45 µM; further: nearly all actives have a fitted effect of over 40% in size
How it was run: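 Read-out: CellTiter-Glo luminescence. Exposure: 72 hr, 37 C, 5% CO2, 95% humidity. Cells: MV4-11 without SYK inhibitor history, 500/well, qHTS format.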
Potency means the concentration at half of the fitted maximal effect.

With `COc1cc(C(C)C)c(Oc2cnc(N)nc2N)cc1I` as the compound, how does the Potency read?
The Potency was 10.3 µM (active).

For `CC(O)CCC1C(CO[C@@H]2O[C@H](CO)[C@@H](O)[C@H](O)[C@H]2O)CC(O)CC1(C)C` (stereo partly specified), which Potency is on record?
Its Potency is “inactive”.

Which Potency does the source give for `O=S(=O)(Nc1ccccn1)c1ccc(N=Cc2c(O)[nH]c3ccc4ncsc4c23)cc1` here?
The Potency was 0.0944 µM (active).

Which Potency does the source give for `CC(C)C(O)(CO)CCO[C@@H]1O[C@H](CO[C@H]2OC[C@](O)(CO)[C@H]2O)[C@@H](O)[C@H](O)[C@H]1O` (stereo partly specified) here?
Its Potency is “inactive”.

For `CC(C)c1ccc2c(c1)C(O)CC1C(C)(C(=O)O)CCCC21C` (stereo unspecified), which Potency is on record?
Its Potency is “inactive”.

For `CN[C@H](C(=O)N[C@H](C(=O)N(C)[C@H](/C=C(\C)C(=O)O)C(C)C)C(C)(C)C)C(C)(C)c1ccccc1`, which Potency is on record?
Its Potency is “inactive”.

assay: Viability qHTS for spleen associated tyrosine kinase inhibitor (SYKi) drug resistant MV4-11 cells (AID 1963824); settings: SYKi-resistant MV4-11 viability, CellTiter-Glo, 72 h; series mostly up to 45 µM; further: nearly all actives have a fitted effect of over 35% in size
How it was run: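 SYK-inhibitor-resistant MV4-11 AML cells were seeded at 500 per well onto compound and cultured 72 hours (37 °C, 5% CO2). CellTiter-Glo was then added, and after 10 min at room temperature, luminescence gave viability.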

With `CC(O)C(O)/C=C/C=C/C(=O)O[C@@H]1C=C2COC(=O)[C@]2(O)[C@@]2(C)CCCC(C)(C)C12` (stereo partly specified) as the compound, how does the Potency read?
Its Potency is “inactive”.

Which Potency does the source give for `Nc1ccc(-c2cccc3c(=O)cc(N4CCOCC4)oc23)cc1` here?
The Potency was 7.31 µM (active).

For `COCCOC(=O)C1=C(C)NC2=C(C(=O)CC(c3ccccc3OC)C2)C1c1cccc(O)c1` (stereo unspecified), which Potency is on record?
Its Potency is 2.35 µM (active) and 5.8 µM (active).

For `COc1ccc(/C=C\C(=O)O)c(O[C@@H]2O[C@H](CO)[C@@H](O)[C@H](O)[C@H]2O)c1`, which Potency is on record?
The Potency was “inactive”.

Which Potency does the source give for `CCNC(=O)c1noc(-c2cc(Cl)c(O)cc2O)c1-c1ccc(OC)cc1` here?
Its Potency is 0.058 µM (active).

Which Potency does the source give for `CCn1c(=O)c(-c2ccc(-c3cncc(C)n3)cc2Cl)cc2cnc(NCCC3CCN(C)CC3)nc21` here?
The Potency was 2.09 µM (active).

Which Potency does the source give for `COc1cc(NC(=O)c2cc(C3CC3)on2)c(OC)cc1Cl` here?
Its Potency is “inactive”.

Which Potency does the source give for `Cn1ccnc1CCOC(c1cc2nccc(C(=O)O)c2[nH]1)c1ccccc1Cl` (stereo unspecified) here?
The Potency was “inactive”.

With `Cc1cncc2cccc(S(=O)(=O)N3CCCNC[C@@H]3C)c12` as the compound, how does the Potency read?
Its Potency is 9.2 µM (active).

With `C=C(NC(=O)C(=C)NC(=O)c1csc(C2=NC3c4csc(n4)C4NC(=O)c5csc(n5)C(C(C)(O)C(C)O)NC(=O)C5CSC(=N5)/C(=C/C)NC(=O)C(C(C)O)NC(=O)c5csc(n5)C3(CC2)NC(=O)C(C)NC(=O)C(=C)NC(=O)C(C)NC(=O)C(C(C)CC)NC2C=Cc3c(C(C)O)cc(nc3C2O)C(=O)OC4C)n1)C(N)=O` (stereo unspecified) as the compound, how does the Potency read?
Its Potency is 0.58 µM (active).

Which Potency does the source give for `CC(C)(O[C@@H]1O[C@H](CO)[C@@H](O)[C@H](O)[C@H]1O)C(OC(=O)/C=C\c1ccc(O)cc1)C(=O)OCc1ccc(O[C@@H]2O[C@H](CO)[C@@H](O)[C@H](O)[C@H]2O)cc1` (stereo partly specified) here?
Its Potency is “inactive”.

With `COc1cc(O)cc(OC2OC(CO)C(O)C(O)C2O)c1` (stereo unspecified) as the compound, how does the Potency read?
The Potency was “inactive”.

Which Potency does the source give for `CCOC(=O)C1=Cc2ccc(C(F)(F)C(F)(F)F)cc2N=C(N)C1` here?
The Potency was 20.6 µM (active).

Which Potency does the source give for `C=C[C@H]1[C@H](O[C@@H]2O[C@H](CO)[C@@H](O)[C@H](O)[C@H]2O)OC=C(C(=O)OC)[C@H]1CCOC(=O)c1cc(O)c(O)c(O)c1` here?
Its Potency is “inactive”.

With `NC(=O)CCCSc1nc(N)nc(-c2c(Cl)cc3c4c(cccc24)COC3)n1` as the compound, how does the Potency read?
The Potency was 0.092 µM (active).

With `C=C1CCC2C(OC(=O)C2(O)COC(C)=O)C2C(=C)C(O)CC12` (stereo unspecified) as the compound, how does the Potency read?
Its Potency is “inactive”.

With `C=C1C(=O)O[C@H](CCC)[C@H]1C(=O)O` as the compound, how does the Potency read?
The Potency was “inactive”.

With `CNC(=O)[C@H]1O[C@@H](n2cnc3c(NCc4ccc(N)c(I)c4)ncnc32)[C@H](O)[C@@H]1O` as the compound, how does the viability, % of control read?
Its viability, % of control is 80.4% [at 9.25 µM].

For `CCN(CC)CCN(Cc1ccc(-c2ccc(C(F)(F)F)cc2)cc1)C(=O)Cn1c(SCc2ccc(F)cc2)nc(=O)c2c1CCC2`, which Potency is on record?
The Potency was 3.26 µM (active).

Which Potency does the source give for `Nc1ccc(S(=O)(=O)c2ccc(N)cc2)cc1` here?
The Potency was “inactive”.

Which Potency does the source give for `CNC(=O)c1ccccc1Nc1nc(Nc2ccc3c(c2OC)CCCC(N2CCN(CCO)CC2)C3)ncc1Cl` (stereo unspecified) here?
Its Potency is 0.731 µM (active).

Which Potency does the source give for `COC(=O)C1=COC(OC2OC(CO)C(O)C(O)C2O)C2C1CC(OC(=O)C(O)CC(=O)O)C2C` (stereo unspecified) here?
The Potency was “inactive”.

With `CC(O)(C#Cc1ccc2c(c1)N(c1nc(N)ncc1Cl)CC2)c1nccs1` (stereo unspecified) as the compound, how does the Potency read?
The Potency was 10.3 µM (active).

With `C=C1C(=O)O[C@H]2[C@H]1[C@@H](OC(=O)/C(C)=C\C)C[C@]1(C)O[C@@H]1[C@H]1O[C@H]1C(=C)[C@H]2O` as the compound, how does the Potency read?
The Potency was 3.6 µM (active).

For `CN(C)c1ccc(Nc2nc(N)n(C(=O)c3c(F)cccc3F)n2)cc1`, which Potency is on record?
The Potency was 4.17 µM (active).

For `OCC(CO[C@@H]1O[C@H](CO)[C@@H](O)[C@H](O)[C@H]1O)c1ccc2c(c1)OCO2` (stereo partly specified), which Potency is on record?
Its Potency is “inactive”.

Which Potency does the source give for `Clc1ccc(Nc2nc3ccccc3c3nc(C4CCCCC4)[nH]c23)cc1Cl` here?
The Potency was 8.2 µM (active).

For `CC(NC(=O)c1ccccc1N)C(=O)O` (stereo unspecified), which Potency is on record?
The Potency was “inactive”.

With `CCN1/C(=C/C(C)=O)Sc2ccc(OC(C)=O)cc21` as the compound, how does the Potency read?
Its Potency is 10.3 µM (active).

With `CCOC(=O)c1cc(C#N)c(N2CCC(C(=O)NS(=O)(=O)Cc3ccccc3)CC2)nc1C` as the compound, how does the Potency read?
Its Potency is “inactive”.

Which Potency does the source give for `C=C1C(=O)OC2C(OC(=O)C=C(C)C)C(C)=C3C(=O)C=C(C)C3C(O)C12` (stereo unspecified) here?
Its Potency is 1.61 µM (active).

For `CNC(=O)c1cc(Oc2ccc(NC(=O)c3cccc(C(F)(F)F)c3)cc2)ccn1`, which Potency is on record?
The Potency was 11.6 µM (active).

For `C=CCc1ccc(O[C@@H]2O[C@H](CO[C@@H]3O[C@H](CO)[C@@H](O)[C@H](O)[C@H]3O)[C@@H](O)[C@H](O)[C@H]2O)c(O)c1`, which Potency is on record?
Its Potency is “inactive”.

For `CCC(=O)N1CCN(c2ccc(-n3c(=O)ccc4cnc5ccc(-c6cnc7ccccc7c6)cc5c43)cc2C(F)(F)F)CC1`, which Potency is on record?
Its Potency is 59.6 nM (active) and 102 nM (active).

Which Potency does the source give for `COc1cc(C(C)C)c(Oc2cnc(N)nc2N)cc1I` here?
The Potency was 10.3 µM (active).

With `CC(O)CCC1C(CO[C@@H]2O[C@H](CO)[C@@H](O)[C@H](O)[C@H]2O)CC(O)CC1(C)C` (stereo partly specified) as the compound, how does the Potency read?
The Potency was “inactive”.

With `O=S(=O)(Nc1ccccn1)c1ccc(N=Cc2c(O)[nH]c3ccc4ncsc4c23)cc1` as the compound, how does the Potency read?
Its Potency is 0.299 µM (active).

Which Potency does the source give for `CC(C)C(O)(CO)CCO[C@@H]1O[C@H](CO[C@H]2OC[C@](O)(CO)[C@H]2O)[C@@H](O)[C@H](O)[C@H]1O` (stereo partly specified) here?
Its Potency is “inactive”.

Which Potency does the source give for `CC(C)c1ccc2c(c1)C(O)CC1C(C)(C(=O)O)CCCC21C` (stereo unspecified) here?
The Potency was “inactive”.

Which Potency does the source give for `CN[C@H](C(=O)N[C@H](C(=O)N(C)[C@H](/C=C(\C)C(=O)O)C(C)C)C(C)(C)C)C(C)(C)c1ccccc1` here?
Its Potency is “inactive”.
